# Measurements reported in PubChem BioAssay AID588651 (The Scripps Research Institute Molecular Screening Center, 2011).
# The source made the active and inactive calls. Rule as the data show it: active = inhibition above about 65%; inactive = the rest.
# Test system: Antitargets
# Assay: Fam108b inhibition by ABPP, late-stage follow-up, biochemical, gel-based ABPP, recombinant soluble Fam108b, HTS hits, complex proteome (AID 588651);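 also: Fam108b spiked into mouse brain membrane proteome; tested at 20 µM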
# Settings: FP-rhodamine labeling in proteome
row,Structure (SMILES),outcome
1,Cc1ccccc1N1C(=O)/C(=C/c2ccco2)C(=O)NC1=S,inactive
2,NC(Cc1cc(O)c(O)cc1O)C(=O)O (stereo not drawn),inactive
3,C[n+]1c(-c2ccccc2)c2cc(N)ccc2c2ccc(N)cc21,inactive
